Bioassay records from PubChem BioAssay.
Hits are enriched below; roughly 3.8% of the tested compounds scored in any of these assays.
Gli-Sufu block = Gli-Sufu pathway antagonists, primary screen, luciferase luminescence, Sufu-KO-LIGHT cells, uHTS; Sufu-KO-LIGHT fibroblasts, Gli luciferase reporter luminescence; inhibition, % at 5 µM; 340,000 tested, 0.74% active; AID 588413, 2011;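 active = inhibition above about 55%, limit read from the data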;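 also: 0% = DMSO-treated cells and 100% = wells with medium but no cells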
697 NFkB inh = inhibitors of PMA/ionomycin-induced NF-kB reporter, 697 cells, primary screen, B-cell NF-kB inhibitor project, cell-based, luminescence, uHTS; 697 B-cell NF-kB luciferase reporter, 16 h; inhibition, % at 4 µM; 330,000 tested, 0.33% active; AID 435022, 2010; in the data active = inhibition above about 35%
Jurkat NFkB inh = inhibitors of induced NF-kB luciferase reporter, primary screen, TCR NF-kB activation inhibitor project, cell-based, luminescence, uHTS | Jurkat, PMA/ionomycin-induced NF-kB luciferase reporter | inhibition, % at 4 µM | 330,000 tested, 0.53% active | AID 435003, 2010; in the data active = inhibition above about 50%
Shn3 inh set2 = reduction of Shn3 3'UTR firefly luciferase signal, primary screen, Schnurri-3 inhibitor project, cell-based, Clone20 osteoblasts, set 2; Clone20 osteoblast Shn3 3'UTR firefly luciferase, 24 h; inhibition, % at 12.5 µM; 360,000 tested, 0.52% active;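 active = mean inhibition of at least 75% with every replicate also reaching 75%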;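 also: 0% = median of neutral control wells and 100% = pilot-screen positive control compound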
Mdm2 MdmX PPI = inhibitors of human Mdm2-MdmX association, primary screen, cell-based, luminescence, split luciferase, SaOS-2, uHTS | inhibition, % at 8 µM | SaOS-2 split-luciferase Mdm2/MdmX complementation | Protein Mdm4 (Homo sapiens) + E3 ubiquitin-protein ligase Mdm2 (Homo sapiens), … | 330,000 tested, 3% active;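 active = inhibition of at least 50% at 8 µM in the primary screen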
Target sequence (O15151 whole entry, looked up): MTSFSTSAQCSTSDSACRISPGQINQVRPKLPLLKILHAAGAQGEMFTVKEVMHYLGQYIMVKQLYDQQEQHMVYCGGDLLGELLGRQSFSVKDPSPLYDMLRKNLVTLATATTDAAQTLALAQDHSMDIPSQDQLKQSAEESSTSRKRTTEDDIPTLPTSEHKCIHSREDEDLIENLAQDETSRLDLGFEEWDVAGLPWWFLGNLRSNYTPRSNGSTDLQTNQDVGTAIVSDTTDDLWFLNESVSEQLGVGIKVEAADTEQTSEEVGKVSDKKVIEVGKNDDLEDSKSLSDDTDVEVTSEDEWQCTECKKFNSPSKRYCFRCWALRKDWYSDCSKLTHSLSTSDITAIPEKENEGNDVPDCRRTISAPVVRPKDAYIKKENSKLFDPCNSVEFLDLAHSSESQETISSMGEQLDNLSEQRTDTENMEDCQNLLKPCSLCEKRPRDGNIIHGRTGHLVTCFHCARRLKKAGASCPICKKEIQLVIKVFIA
Target sequence (Q00987 whole entry, looked up): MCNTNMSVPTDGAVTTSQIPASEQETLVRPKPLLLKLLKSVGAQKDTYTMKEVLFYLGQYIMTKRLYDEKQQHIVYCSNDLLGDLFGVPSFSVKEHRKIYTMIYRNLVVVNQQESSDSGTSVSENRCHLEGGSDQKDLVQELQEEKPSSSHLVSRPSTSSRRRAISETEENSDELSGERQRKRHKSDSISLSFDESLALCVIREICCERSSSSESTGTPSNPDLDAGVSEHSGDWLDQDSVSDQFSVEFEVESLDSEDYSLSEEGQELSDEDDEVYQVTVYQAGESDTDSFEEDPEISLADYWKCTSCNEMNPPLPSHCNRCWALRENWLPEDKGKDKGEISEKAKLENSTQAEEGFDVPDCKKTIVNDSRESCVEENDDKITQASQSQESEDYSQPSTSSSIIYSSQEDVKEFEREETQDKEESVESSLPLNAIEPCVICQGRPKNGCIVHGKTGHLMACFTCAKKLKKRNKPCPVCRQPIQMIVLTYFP
Gli-Sufu confirm = Gli-SUFU pathway antagonists, confirmation, single concentration, luciferase luminescence, Sufu-KO-LIGHT cells | shares compounds with Gli-Sufu block | Gli luciferase reporter | inhibition, % at 5 µM | 2,500 tested, 40% active;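 active = mean inhibition at 5 µM reaching about 45%, limit read from the data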;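 also: plate controls were DMSO-treated cells for no effect and wells lacking cells for full effect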
Gli cytotox = cytotoxicity in Sufu-KO-LIGHT cells, confirmation, cytotoxicity control for Gli-SUFU antagonist project, cell-based, ATP luminescence, single concentration. 2,500 tested, 32% active. shares compounds with Gli-Sufu block. cytotoxicity, % at 5 µM;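 active = mean cytotoxicity at 5 µM above about 25%, limit read from the data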;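 also: cells exposed to compound overnight for roughly 16 to 18 hours; plate controls were DMSO wells with cells for no effect and medium without cells for full effect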
Wnt3a counter = Wnt3a reporter signal inhibition, confirmation, counter-screen for Gli-SUFU antagonist project, Wnt-LIGHT cells, luminescence, single concentration; shares compounds with Gli-Sufu block; Wnt3a-driven luciferase reporter; inhibition, % at 6.25 µM; 2,500 tested, 20% active;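 active = mean inhibition above about 25%, limit read from the data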
Starred values were filed as active, the others as inactive; ? = inconclusive; · = not tested or not shown.

SMILES	Gli-Sufu block	697 NFkB inh	Jurkat NFkB inh	Shn3 inh set2	Mdm2 MdmX PPI	Gli-Sufu confirm	Gli cytotox	Wnt3a counter
CCNc1nc(SCC(N)=O)nc2sc3c(c12)CCN(C)C3	3	-6	-1	-2	0	·	·	·
CC1CC(C)CN(CCCNC(=O)c2ccc(CS(=O)(=O)Cc3cccc(Cl)c3)o2)C1 (stereo not given)	54	10	5	-2	11	26	9	-33
COc1ccc(OC)c(NC(=O)C2CCN(S(=O)(=O)c3ccc4c(c3)CC(C)N4C(C)=O)CC2)c1 (stereo not given)	-11	-19	6	22	27	·	·	·
Cc1c(CCOC(=O)C23CC4CC(CC(C)(C4)C2)C3)sc[n+]1Cc1ccccc1	55	-17	3	29	46	56*	9	-49
Nn1c(SCC(=O)NC2CCS(=O)(=O)C2)nc2scc(-c3ccccc3)c2c1=O (stereo not given)	50	5	-4	-35	28	23	-5	1
COc1ccc(S(=O)(=O)N2CCC(C(=O)Nc3nccs3)CC2)cc1	-4	-25	8	-1	19	·	·	·
C[C@H]1CN([C@@H](C)CO)C(=O)Cc2cc(NC(=O)Cn3cnnn3)ccc2O[C@H]1CN(C)Cc1ccncc1	-6	1	11	-4	-13	·	·	·
COc1ccccc1N1C(C)=CC(=C(C#N)c2nc3ccccc3s2)C=C1C	53	-34	-4	7	37	54*	11	38*
CCOc1ccc2nc(N3CCCC(C(=O)NCCCN4CCCCC4)C3)sc2c1 (stereo not given)	65*	-29	-27	-46	-7	20	11	-212
Cc1ccccc1-n1c(=O)cc(N2CCc3ccccc32)[nH]c1=O	63*	0	14	2	12	29	-11	-4
CCN1CCCC1CNc1ncnc2c1[nH]c1ccc(Cl)cc12 (stereo not given)	52	-28	-27	-14	9	40	13	-95
COc1ccc(C2CC(C(F)(F)F)n3nc(C(=O)NCc4c(C)nn(C)c4C)c(Cl)c3N2)cc1 (stereo not given)	61*	-44	14	70	10	50*	42*	-1
COc1ccc(C(=O)C(CN2CCOCC2)c2ccccc2)cc1F (stereo not given)	55	·	·	33	·	17	1	19
COc1ccccc1N1CCN(c2ncc(C(=O)N3CCN(c4cccc(Cl)c4)CC3)c3ccccc23)CC1	61*	-23	29	93*	33	67*	23	24
COc1ccc(CCNC(=O)[C@H](C)N2C(=O)N3CCc4c([nH]c5ccccc45)[C@@]3(C)C2=O)cc1OC	-2	8	4	27	13	·	·	·
COc1ccc2c(C(=O)c3ccc(C)cc3)n(Cc3ccc(C(N)=O)cc3)[n+]([O-])c2c1	-10	-124	-63	-71	29	·	·	·
Cc1ccc(NC(=O)COc2ccccc2C(N)=O)cc1S(=O)(=O)N1CCCCCC1	50	-5	30	72	5	48*	28*	-13
Oc1ccc(C[C@@H]2CNCCN2CC2CCCCC2)cc1	13	7	9	-4	19	·	·	·
COc1ccc(-c2nc3ccc(Br)cn3c2CC(C)(C)C)cc1OC	·	·	·	-15	·	·	·	·
Cc1[nH]c2ccccc2c1C(=O)CSc1nc2cc(S(=O)(=O)N3CCCCC3)ccc2o1	55*	-20	18	51	13	42	13	23
COc1ccc(-c2cn[nH]c2-c2ccc(OCc3ccc(F)cc3)cc2O)cc1OC	13	-15	34	51	27	·	·	·
COCCNC(=O)CCC1CCN(Cc2cccc(Oc3ccccc3)c2)CC1	1	8	-10	-17	19	·	·	·
COc1cccc2sc(=NC(=O)CS(=O)(=O)c3ccc(F)cc3)n(C)c12	61*	-17	-18	71	10	53*	29*	14
CC1=CC[C@@]23CCCN2C(=O)CCC[C@H]3C1	7	14	·	-15	-8	·	·	·
O=C(CO)c1c[nH]c2ccccc12	·	·	·	-6	·	·	·	·
SMILES	Gli-Sufu block	697 NFkB inh	Jurkat NFkB inh	Shn3 inh set2	Mdm2 MdmX PPI	Gli-Sufu confirm	Gli cytotox	Wnt3a counter
Brc1ccc(C2=Nn3c(Cn4nnc5ccccc54)nnc3SC2)cc1	55	-5	0	20	16	32	4	-36
CN(C(=O)CCNC(=O)N1CC(=O)Nc2ccccc21)C1CCCCC1	57*	-16	-1	-16	15	15	20	-10
COCCN(C(=O)CSc1nnc(-c2ccccc2F)n1N)c1c(N)n(Cc2ccccc2)c(=O)[nH]c1=O	54	-2	0	-4	-5	13	22	-14
CCCCOC(=O)c1ccc(NC(=O)C(=O)NCCN(C)C)cc1	-5	-27	2	-31	6	·	·	·
CC(=O)/C=C1\N(C)c2ccc(C)cc2C1(C)C	61*	4	15	71	39	61*	29*	30*
CC(=O)N1c2ccc(S(=O)(=O)N3CCC(C(=O)N4CCCCC4)CC3)cc2CC1C (stereo not given)	55	-9	21	72	23	49*	24	-5
O=C(Cn1cnc2ccccc21)Nc1ccc(SC(F)F)cc1	65*	-22	43	?	15	57*	37*	-7
O=C(Cc1c(Cl)cccc1Cl)OCC(=O)c1ccc[nH]1	·	·	·	-4	·	·	·	·
COCCCNC(=O)c1cc(-c2cccnc2)nc2ccccc12	-2	0	21	-4	-12	·	·	·
CCOC(=O)c1sc(NC(=O)c2ccc(S(=O)(=O)N(C)C)cc2)cc1C	12	-46	-7	9	18	·	·	·
O=C(NCC(c1ccco1)N1CCCC1)c1ccc(Cl)c(S(=O)(=O)N2CCc3ccccc32)c1 (stereo not given)	67*	-16	48	78	46	59*	34*	28*
CCOC(=O)/C(=C\Nc1ccccc1C(F)(F)F)Sc1ncc(C(F)(F)F)cc1Cl	4	-17	-11	6	-3	·	·	·
O=C(Cc1nnc(NC(=O)c2ccccc2)s1)N/N=C/c1ccc(O)cc1	53	-7	6	-3	15	10	19	-36
C/C(=N\O)C(C)(C)Nc1cccc(Br)c1	-7	-14	-5	5	2	·	·	·
CC(=O)c1c(C)[nH]c(C(=O)OCC(=O)Nc2cccc(S(=O)(=O)N3CCCC3)c2)c1C	58*	-17	46	79	7	53*	14	-20
